High-throughput results from PubChem BioAssay.
Shown are actives, neighbours in structure and some others; about 7.5% of the full set was active somewhere.
NPC1 promoter act: activators of NPC1 promoter; Huh7 NPC1 promoter luciferase reporter, 24 h; Potency, µM (series often up to 9.22 µM), inactives show at the highest dose activation, actives largely listed as activators; actives 2.4% (n = 320,000); AID 485313; note: % of control where 0% means no effect; nearly all actives have a fitted effect of over 60% in size
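In 1536-well qHTS, Huh7 cells harboring an NPC1 promoter–luciferase construct received compound for 24 h; activation was quantified by luminescence following luciferase reagent addition.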
Rab9 promoter act: Rab9 promoter activation; Potency, µM (doses to about 9.22 µM), inactives show at the highest dose activation, negative = inhibition, actives largely listed as activators; Huh7 Rab9 promoter-luciferase reporter, luminescence, 24 h; actives 2.8% (n = 320,000); note: % of control where 0% means no effect; nearly all actives have a fitted effect of over 60% in size
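Huh7 cells stably carrying Rab9 promoter–luciferase reporter, plated 1500 cells/well, compound added after 2 h and incubated 24 h at 37 °C; luciferase luminescence then read after 10 min with detection reagent.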
SMN2 splice enh: increases expression of the SMN2 splice variant | HEK293 SMN2-luciferase splicing reporter, luminescence, 30-36 h | Potency, µM (highest dose often 46.1 µM), for inactives: top-dose activity change, positive = activation, actives largely listed as activators | actives 2.8% (n = 210,000); note: % of control where 0% means no effect; nearly all actives have a fitted effect of over 55% in size
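HEK293 cells carry an SMN2 minigene-luciferase reporter in which exon 7 inclusion puts luciferase in frame. Cells were seeded at 2000 cells/well, attached for 10-12 hours, then exposed to compounds for 30-36 hours at 37C before ONE-Glo luminescence.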
ELG1 genotox: genotoxicity induction in ELG1-luciferase HEK293T cells; Potency, µM (top dose mostly 46 µM), inactives show top-dose activity change, positive = activation, hits mostly activators; AID 504466; HEK293T ELG1-luciferase reporter, luminescence, 16 h; actives 1.3% (n = 330,000); note: % of control where 0% means no effect; nearly all actives have a fitted effect of over 60% in size
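Reporter readout depends on ELG1 protein level, which increases with genetic stress. After 16 hr compound exposure at 37 °C, luciferase activity was quantified using ONE-Glo.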
Luc counter: blocks Kinase-Glo luciferase, a counter-screen artifact | Kinase-Glo luciferase, ATP luminescence, 8 min | Potency, µM (titrated, usually from 38.3 µM), for the others: at the top dose activity change, negative = inhibition, usual class: inhibitors | actives 0.28% (n = 200,000); note: % is set by controls: 0 for no effect and ±100 for the full control effect; nearly all actives have a fitted effect of over 60% in size
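Kinase-Glo luciferase light output from ATP and luciferin was measured with 10 uM ATP, within the enzyme's linear range. Buffer: 50 mM imidazole pH 7.2, 50 mM KCl, 7 mM MgCl2, 0.01% Tween 20, 0.05% BSA; luminescence read after 8 min at ambient temperature.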
FLuc counter: inhibits or activates purified firefly luciferase, miR-21 counter-screen; P08659; purified FLuc, Km substrates, luminescence inhibition; Potency, µM (series often up to 57.5 µM), for inactives: at the top dose activity change, negative = inhibition, most hits filed as inhibitors; actives 6.9% (n = 360,000); AID 588342;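 note: plate controls were vehicle for no effect and reference inhibitor for full effect; nearly all actives have a fitted effect of over 55% in size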
Target sequence (P08659 whole entry, looked up): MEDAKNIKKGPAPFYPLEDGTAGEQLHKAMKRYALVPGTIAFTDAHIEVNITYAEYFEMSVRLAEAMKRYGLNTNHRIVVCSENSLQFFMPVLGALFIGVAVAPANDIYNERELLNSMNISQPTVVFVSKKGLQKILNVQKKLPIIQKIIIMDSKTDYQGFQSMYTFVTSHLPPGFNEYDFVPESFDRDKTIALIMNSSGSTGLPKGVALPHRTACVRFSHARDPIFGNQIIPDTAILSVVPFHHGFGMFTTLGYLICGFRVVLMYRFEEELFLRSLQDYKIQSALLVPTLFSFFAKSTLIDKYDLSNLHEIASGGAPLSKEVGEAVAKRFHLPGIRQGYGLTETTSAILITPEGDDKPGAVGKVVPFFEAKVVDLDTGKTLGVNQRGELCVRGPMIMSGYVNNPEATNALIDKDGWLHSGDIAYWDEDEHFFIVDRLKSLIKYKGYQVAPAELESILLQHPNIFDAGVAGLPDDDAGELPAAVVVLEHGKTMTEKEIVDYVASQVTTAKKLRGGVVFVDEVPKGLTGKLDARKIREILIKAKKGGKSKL
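Purified P. pyralis luciferase, 10 nM final, with Km-level 10 uM D-luciferin and 10 uM ATP in 50 mM Tris acetate pH 7.5, 10 mM Mg acetate, 0.01% Tween-20, 0.05% BSA; 6-point qHTS titration about 60 µM downward; luminescence read.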
* marks the source's active call; other numbers are inactive results; ? = inconclusive; · = not tested or not shown. Calls come from the whole dose curve; as a rule, active = well fitted curve in the direction sought with a large enough effect; inconclusive = small, poorly fitted or top-dose-only effect, or another doubt; inactive = no such curve, though single readings can be large; an effect the other way counts as inactive or inconclusive. Potency is the fitted concentration of half-maximal effect.

SMILES	NPC1 promoter act	Rab9 promoter act	SMN2 splice enh	ELG1 genotox	Luc counter	FLuc counter
O=C(/C=C/c1ccc(OC(F)F)cc1)Nc1cccc(S(=O)(=O)N2CCOCC2)c1	15%	2%	·	-28%	·	4.8µM*
CCCC(=O)N1c2ccccc2-c2nnc(SC)nc2OC1c1sccc1C (stereo not drawn)	·	·	3%	·	·	-3%
CN(c1ccccc1)S(=O)(=O)c1cccc(NC(=O)c2ccc(Cl)c([N+](=O)[O-])c2)c1	·	·	·	-14%	·	·
CCN1CCN(c2nnc(-n3cccc3C(=O)NCc3ccccc3OC)s2)CC1	·	·	·	·	·	-4%
Cc1ccc2c(CNCc3ccco3)cc(=O)oc2c1	?	?	13µM*	?	2%	24µM*
CC(=O)CSc1nnc(-c2ccc3c(c2)OCO3)o1	?	2.8µM*	14µM*	?	-8%	6.7µM*
CC(=O)c1ccc(NC(=O)Cc2cccs2)cc1	2.8µM*	2.5µM*	·	?	·	?
COCCNC(=O)c1ccc(C)cc1C	0%	-8%	5%	0%	3%	-1%
CCOCCn1cnc2sc(C(=O)Nc3ccccc3C(=O)OC)c(C)c2c1=O	·	·	·	·	·	-4%
CSc1cccc(NC(=O)COc2ccccc2)c1	11%	1%	5%	4%	-3%	17µM*
COCCSc1nc2c([nH]c3ccccc32)c(=O)n1-c1ccc(OC)c(OC)c1	·	·	·	·	·	4%
CCc1ccc(NC(=O)c2cc(CC(C)C)on2)cc1	26%	?	25%	16µM*	0%	2.7µM*
Cc1cccc(C)c1NC(=O)CCS(=O)(=O)c1ccc2c(c1)CC(C)N2C(=O)C1CC1 (stereo not drawn)	·	·	·	·	·	-10%
Cc1ccc2sc(-c3ccc(NC(=O)/C=C\C(=O)O)cc3)nc2c1	?	2.8µM*	7.1µM*	?	-4%	0.95µM*
COC(=O)c1ccc(NC(=O)c2ccc3c(c2)OCO3)cc1	2.8µM*	?	?	6.5µM*	-4%	?
COc1ccc2c(c1OC)C(=O)N1c3ccccc3SC21 (stereo not drawn)	2.5µM*	2.8µM*	11µM*	?	-3%	2.4µM*
CSc1ccccc1OCc1cc(C(=O)NC(C)CCn2cccn2)no1 (stereo not drawn)	-3%	1%	·	-3%	·	?
O=C(O)c1ccc(N/N=C/c2ccc(-c3ccccc3Cl)o2)cc1	?	?	·	1.8µM*	·	0.67µM*
CCc1cc(C(=O)NNC(=S)Nc2cccc(C)c2)cs1	3.5µM*	3.2µM*	14µM*	13%	3%	3.4µM*
Cc1cccc(N2CCN(C(=O)C3CCN(Cc4nc(-c5ccc(Cl)cc5)oc4C)CC3)CC2)c1C	·	·	·	·	·	-13%
O=C(c1ccco1)n1nc(-c2ccccc2)nc1NCc1ccccc1Cl	·	·	-2%	·	·	2%
COCCNC(=O)C(=O)Nc1ccc2nc3n(c(=O)c2c1)CCCCC3	·	·	2%	·	·	5%
CCOc1ccc(CCNC(=O)CN2N=C(c3ccccc3)CCC2=O)cc1OCC	·	·	·	·	·	-4%
NC(=O)C1CC(=O)N(c2ccc(OCC(=O)Nc3ccccc3F)cc2)C1 (stereo not drawn)	?	2.2µM*	·	?	·	17µM*
CCc1ccc(NC(=O)c2sc3nc(C)c(C(=O)Nc4ccc(C)cc4C)c(-c4ccco4)c3c2N)cc1	·	·	-18%	·	·	0%
SMILES	NPC1 promoter act	Rab9 promoter act	SMN2 splice enh	ELG1 genotox	Luc counter	FLuc counter
O=C(CSc1nnc(SCc2ccccc2)s1)N/N=C/C=C/c1ccccc1[N+](=O)[O-]	-6%	-3%	7%	0%	-1%	24µM*
COc1ccc2[nH]c3c(=O)n(Cc4ccc(C(=O)N5CCC(C(N)=O)CC5)cc4)c(=S)[nH]c3c2c1	1%	6%	4%	0%	-6%	21µM*
NS(=O)(=O)c1ccc(CCNC(=O)c2ccc3c(c2)OCO3)cc1	-4%	0%	·	2%	·	3%
O=C(Nc1cccc(Cl)c1)c1nc[nH]c1C(=O)N1CCc2ccccc2C1	-2%	-1%	·	5%	·	-1%
CCCS/C(N)=N/N=C/c1cc(C)ccc1O	3.2µM*	?	-14%	6.5µM*	2%	2.4µM*
COc1ccc(Br)c(C(=O)Nc2cc3c(cc2N2CCOCC2)n(C)c(=O)n3C)c1	·	·	-1%	·	·	0%
Cc1ccc(-n2c(C)cc(/C=N/NC(=O)c3ccncc3)c2C)cc1C	-7%	24%	-22%	-1%	-3%	8.5µM*
COc1cc(/C=N/NC(=O)c2nc(C)cc(C)n2)ccc1O	14%	19%	?	9%	17%	?
CC(C)Sc1nnc(NC(=O)c2ccco2)s1	?	?	·	?	-11%	17µM*
CCOC(=O)c1c(NC(=O)c2cc(=O)c3c(C)cc(C)cc3o2)sc2c1CCC2	·	·	1%	·	·	-1%
O=C(Nc1ccc2c(c1)OCCO2)c1cccc(Cl)c1	3.2µM*	2µM*	·	?	·	3µM*
CC(=O)c1nnn(-c2ccc(C)cc2Cl)c1C	·	·	·	·	·	-2%
N#C/C(=C\c1ccc(C#N)cc1)C(=O)c1ccccc1	5%	-2%	·	6%	·	?
COc1ccc(/C=N/NC(=S)Nc2ccccc2[N+](=O)[O-])cc1O	22%	-2%	?	5.2µM*	-7%	0.43µM*
COc1ccc(/C=C/C(=O)c2ccc(NC(=O)c3cccs3)cc2)cc1OC	?	?	16µM*	?	4%	13µM*
CCOC(=O)c1c(C)nc2c(C)cccn12	0%	-6%	-58%	7%	-3%	2%
O=C(CN1C(=O)C2(SCC(=O)N2c2ccc(F)cc2)c2ccccc21)NCCc1ccccc1 (stereo not drawn)	·	·	·	·	·	-7%
Fc1ccccc1OCCSc1nnnn1-c1ccccc1	2.5µM*	?	3.2µM*	10µM*	-5%	3µM*
Cc1ccsc1/C=N/Nc1ncnc2nc[nH]c12	2.5µM*	3.5µM*	11µM*	15µM*	?	19µM*
Cc1[nH]n(-c2ccccc2)c(=O)c1/C=N/Nc1nncc(-c2ccccc2)n1	-14%	-36%	-83%	?	-1%	13µM*
